DT40 TDP1 CPT: qHTS for Inhibitors of human tyrosyl-DNA phosphodiesterase 1 (TDP1): qHTS in cells in presence of CPT; chicken DT40 Tdp1-/-;hTDP1 cells + 20 nM CPT, ATP luminescence, 48 h; 420,000 compounds, 12% hits; Potency, µM (titrated, usually from 46.2 µM), without a hit: at the top dose activity change, negative = growth inhibition, usual class: inhibitors; AID 686979, 2013; further: potency means the concentration at half of the fitted maximal effect; on the % scale 0 is the no-effect control and ±100 the full control effect; nearly all actives have a fitted effect of over 55% in size
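Chicken DT40 Tdp1-/- cells complemented with human TDP1, 400 cells/well, exposed to compounds plus 20 nM camptothecin for at least 48 h at 37 C; viability read as ATP content by CellTiter-Glo luminescence.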
TDP1 inh: qHTS Assay for Inhibitors of Tyrosyl-DNA Phosphodiesterase (TDP1) | Tyrosyl-DNA phosphodiesterase 1 (Homo sapiens), Q9NUW8 | recombinant TDP1, AlphaScreen DNA substrate cleavage | Potency, µM (doses to about 130 µM), for the others: top-dose activity change, negative = inhibition, usual class: inhibitors | 350,000 compounds, 0.28% hits; further: potency means the concentration at half of the fitted maximal effect; on the % scale 0 is the no-effect control and ±100 the full control effect; nearly all actives have a fitted effect of over 40% in size
Target sequence (Q9NUW8 whole entry, looked up): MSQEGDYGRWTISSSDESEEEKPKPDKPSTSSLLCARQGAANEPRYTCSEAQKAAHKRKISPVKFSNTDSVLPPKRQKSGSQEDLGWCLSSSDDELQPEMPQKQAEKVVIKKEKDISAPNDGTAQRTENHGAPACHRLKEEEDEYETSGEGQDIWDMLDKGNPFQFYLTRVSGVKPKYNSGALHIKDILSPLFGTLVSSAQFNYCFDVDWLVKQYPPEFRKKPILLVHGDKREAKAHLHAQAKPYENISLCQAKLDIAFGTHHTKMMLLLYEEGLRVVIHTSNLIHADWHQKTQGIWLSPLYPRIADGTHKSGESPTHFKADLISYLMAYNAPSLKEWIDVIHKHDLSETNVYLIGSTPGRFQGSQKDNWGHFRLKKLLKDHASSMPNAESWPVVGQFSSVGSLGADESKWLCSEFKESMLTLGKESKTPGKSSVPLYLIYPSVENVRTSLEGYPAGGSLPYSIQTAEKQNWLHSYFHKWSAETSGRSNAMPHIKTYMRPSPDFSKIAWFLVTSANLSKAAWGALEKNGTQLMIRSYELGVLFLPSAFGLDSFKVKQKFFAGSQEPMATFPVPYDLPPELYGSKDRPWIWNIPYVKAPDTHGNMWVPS
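Here, a 5' biotin and 3' phosphotyrosine-FITC DNA oligonucleotide reports Tdp1 activity: intact substrate bridges AlphaScreen beads, while cleavage leaves a 3' phosphate and drops signal. All incubations at room temperature.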
IL-1B inflam inh: qHTS for Inhibitors of Inflammasome Signaling: IL-1-beta AlphaLISA Primary Screen | THP-1 LPS/ATP IL-1B secretion, AlphaLISA, 16 h; stronger effect = lower value | activity change, % at 57.5 µM | 360,000 compounds, 4.7% hits | AID 743279, 2014; in the data active means activity change below about -50%; inconclusive means mostly about -30% to -49%; further: on the % scale 0 is the no-effect control and ±100 the full control effect
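THP-1 cells pretreated 1 hr with compounds (up to 57.5 uM final), then stimulated with LPS (250 ng/mL final) plus ATP (1.25 mM final); secreted IL-1B measured by AlphaLISA after 16 hr, decreased signal indicating inhibition.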
DT40 TDP1 no CPT: qHTS for Inhibitors of human tyrosyl-DNA phosphodiesterase 1 (TDP1): qHTS in cells in absence of CPT; 420,000 compounds, 15% hits; Potency, µM (doses to about 46.2 µM), for inactives: at the top dose activity change, negative = growth inhibition, hits mostly inhibitors; DT40 Tdp1-/- hTDP1 cells, no CPT, ATP luminescence, 48 h; further: potency means the concentration at half of the fitted maximal effect; on the % scale 0 is the no-effect control and ±100 the full control effect; nearly all actives have a fitted effect of over 55% in size
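Stably hTDP1-transfected Tdp1-null chicken DT40 cells were treated with library compounds minus camptothecin and grown for at least 48 hr at 37 °C, after which cellular ATP was quantified by luminescence.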
HepG2 tox: qHTS for Inhibitors of TGF-b: Cytotox Counterscreen | HepG2 CAGA-GFP viability, ATP luminescence, 18 h | Potency, µM (titrated, usually from 46.1 µM), without a hit: at the highest dose activity change, negative = cytotoxicity, hits mostly cytotoxic | 410,000 compounds, 0.76% hits; further: potency means the concentration at half of the fitted maximal effect
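HepG2 CAGA-GFP cells (1000/well, DMEM with 1% FBS) received compound, then TGF-beta at 500 pg/mL final, and were incubated 18 hours at 37 degrees C. Viability was read by CellTiter-Glo luminescence. Media-only wells were set as complete cell-killing and DMSO as no toxicity.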
TGFb inhibitor: qHTS for Inhibitors of TGF-b. HepG2 CAGA-GFP TGF-b/SMAD3 reporter, GFP fluorescence, 18 h; TGF-beta stimulated, 500 pg/mL final. Potency, µM (doses to about 46.1 µM), for the others: at the highest dose activity, negative = inhibition, most hits filed as inhibitors. 410,000 compounds, 1.2% hits. AID 588855, 2011; further: potency means the concentration at half of the fitted maximal effect; on the % scale 0 is the no-effect control and ±100 the full control effect; nearly all actives have a fitted effect of over 65% in size
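Inhibition of TGF-beta-driven CAGA-GFP reporter expression in HEPG2 cells is measured by cellular GFP fluorescence after 18 h stimulation with 500 pg/mL recombinant TGF-beta in 1% FBS medium at 37 degrees C.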
* = called active by the depositor; ? = inconclusive; . = no result given; [ ] = remark or other dose. Compounds with a hit are over-represented: about 18% of the library has one in this group of screens. Unless noted, the call rests on the fitted dose curve; in most records, active means well fitted curve in the direction sought with a large enough effect; inconclusive means small, poorly fitted or top-dose-only effect, or another doubt; inactive means no such curve, though single readings can be large; an effect the other way counts as inactive or inconclusive.

SMILES | DT40 TDP1 CPT | TDP1 inh | IL-1B inflam inh | DT40 TDP1 no CPT | HepG2 tox | TGFb inhibitor
O=C(CCC1N=C2c3ccccc3N=C(SCc3ccc(F)cc3)N2C1=O)N1CCN(c2ccccc2)CC1 (stereo not drawn) | ? | 10.0% | . | 25.9µM* | -35.7% | -13.7%
Cc1cccc(NC(=O)CN2C(=O)S/C(=C\c3ccc(-c4cccc(C(=O)O)c4C)o3)C2=O)c1 | -4.5% | 25.1µM* | 20.2 | -13.3% | -7.5% | -8.4%
Cc1ccc(-c2noc(CCC(=O)NC3CCN(Cc4ccccc4)CC3)n2)cc1 | 13µM* | 1.9% | ? | ? | -21.7% | 3.7%
CC1CC1C(=O)N(CCC1=CCCCC1)c1c(N)n(Cc2ccccc2)c(=O)[nH]c1=O (stereo not drawn) | -5.7% | . | -9.4 | -17.1% | -17.7% | -17.4%
CN(C)c1ccc(CNC(=O)c2ccc(Cn3c(SCc4ccccc4)nc4cccnc43)cc2)cc1 | ? | 8.8% | . | ? | -21.3% | -0.2%
O=C(c1ccc(S(=O)(=O)N2CCCCC2)cc1)N1CCN(CCN2C(=O)c3cccc4cccc(c34)C2=O)CC1 | 13µM* | 8.0% | -3.1 | 11.6µM* | 0.5% | 15.2%
CC(=O)N1c2ccc(S(=O)(=O)NCCc3ccc(Cl)cc3)cc2CC1C (stereo not drawn) | ? | 2.5% | 8.0 | ? | 22.4% | 16.3%
CC(=O)N1CCN(c2ccc(NC(=O)c3ccc(N4CCCC4)c([N+](=O)[O-])c3)cc2Cl)CC1 | ? | 3.2% | -21.3 | ? | -11.5% | -4.1%
COc1ccccc1NC(=O)CN1CCN(CC(=O)Nc2ccc(Cl)c(C(F)(F)F)c2)CC1 | 14.6µM* | 2.1% | -79.8* | 13µM* | -30.2% | ?
COc1ccc(NC(=O)CCc2c(C)nn(-c3ccc(N4CCOCC4)nn3)c2C)cc1Cl | -13.6% | 5.8% | . | ? | 0.0% | 1.1%
Cc1ccc(COc2cccc3cc(-c4noc(-c5ccc(C)cc5)n4)c(=O)oc23)cc1 | -18.6% | 0.0% | . | ? | 4.0% | 9.5%
COc1ccc(C)cc1NC(=O)C(Cc1ccccc1)NS(=O)(=O)c1cccs1 (stereo not drawn) | 18.4µM* | 3.3% | . | ? | -5.2% | ?
Cc1ccc2oc(C(=O)N3CCC(O)(c4ccccc4)CC3)c(C)c2c1 | ? | 1.0% | 9.6 | ? | 0.0% | -7.2%
Cc1ccc(Nc2ncc(C(=O)NCCCN3CCN(C)CC3)c3ccccc23)cc1Cl | ? | 3.7% | -78.0* | ? | -40.0% | ?
Cc1cc(=O)oc2cc(NC(=O)c3ccccc3Cl)ccc12 | 11.7% | . | 26.9 | ? | -14.8% | -1.3%
Cc1c(P(=S)(c2ccccc2)c2ccccc2)c2ccccc2n1C(=O)NCc1ccc(F)cc1 | . | -0.4% | . | . | . | .
O=C(CCC1N=C2c3ccccc3N=C(SCc3cccc(Cl)c3)N2C1=O)NCCc1ccccc1 (stereo not drawn) | ? | 8.8% | . | ? | -32.3% | ?
CCCn1nc(NC(=O)COC)c2cc3cccc(C)c3nc21 | ? | . | -20.1 | 16.4µM* | 3.7% | 9.0%
CC(C)CC(=O)Nc1ccc2nc(SCC(=O)N3CCCC3)sc2c1 | 23.1µM* | 5.7% | . | 23.1µM* | 6.1% | -11.2%
COc1ccc(C2=NO[C@@H]3[C@@H]4C[C@@H]([C@H]5C(=O)N(c6ccc7c(c6)OCO7)C(=O)[C@@H]45)[C@H]23)cc1OC | -3.1% | 4.2% | 26.0 | -2.3% | 21.6% | -3.1%
COCCn1c(C)cc(C(=O)COC(=O)c2[nH]c(C)c(C(C)=O)c2C)c1C | ? | -0.4% | 32.0 | ? | -24.9% | -22.3%
COc1ccc(CN(C)C(C)C(=O)Nc2ccc([N+](=O)[O-])cc2Cl)cc1OC (stereo not drawn) | 25.9µM* | 5.6% | 5.1 | 9.2µM* | -22.9% | ?
CC(=O)N(C)c1ccc(NC(=S)Nc2ccccc2)cc1 | -14.3% | 1.0% | -4.6 | -23.5% | -2.0% | -4.3%
CCC(C(=O)N/N=C/c1cccnc1)c1ccccc1 (stereo not drawn) | 4.7% | 4.3% | 35.4 | 11.2% | 0.3% | 8.6%
Cc1ccc(-c2csc3nc(SCC(=O)N(C)C)n(Cc4ccccc4)c(=O)c23)cc1 | 11.6µM* | 3.0% | -21.7 | 13µM* | -6.3% | -7.0%
SMILES | DT40 TDP1 CPT | TDP1 inh | IL-1B inflam inh | DT40 TDP1 no CPT | HepG2 tox | TGFb inhibitor
Cc1ccccc1NC(=O)CSc1nc(N)c2c3c(sc2n1)CSC(C)(C)C3 | 23.1µM* | 2.7% | 13.0 | ? | 5.4% | -18.8%
Cc1ccsc1CN(C)CC(=O)NCC(=O)Nc1ccc(F)c(F)c1F | -4.9% | -0.2% | -4.6 | -9.9% | -25.6% | ?
CC(=O)NS(=O)(=O)c1ccc(N=c2ssc3c2-c2ccc(C)cc2NC3(C)C)cc1 | -27.5% | 2.7% | 9.8 | ? | -12.2% | 3.0%
COc1ccc(OC)c(CN2CCCC(n3cc(C(=O)N4CCCCC4)nn3)C2)c1 (stereo not drawn) | -0.4% | . | . | -17.8% | . | .
CC(=O)OC[C@@H]1O[C@H](C/C=N\OC[C@@H](O)COCc2ccco2)C=C[C@@H]1OC(C)=O | . | 5.8%[21 µM] | . | . | . | .
CCc1ccc(NC(=O)C2CCN(S(=O)(=O)c3c(C)noc3/C=C/c3ccco3)CC2)cc1 | ? | 0.0% | . | -28.3% | -26.1% | -38.1%
C=CCNc1nc(N2CCCC2)nc2ccccc12 | 16.4µM* | 5.2% | -14.3 | 16.4µM* | -15.6% | -0.6%
O=C(C[C@@H]1C/C=C/CC[C@@H](Cc2ccc(F)cc2)C(=O)OCCNC1=O)N[C@H](CO)Cc1ccccc1 | ? | -0.7% | 18.3 | ? | -24.2% | -12.9%
CCN1C(C(=O)c2ccccc2)=C(Nc2ccccc2C)c2ccccc2S1(=O)=O | -29.2% | -2.7% | ? | ? | -8.2% | 8.3%
CSc1ccccc1CNC(=O)C1(C)CCCN1CC(C)C (stereo not drawn) | 25.9µM* | . | 23.7 | 23.1µM* | -25.4% | ?
O=S(=O)(c1ccc(F)cc1)N1CCCNCC1 | -2.5% | . | 1.8 | 1.0% | -1.1% | -1.3%
OCC1(Cc2ccccc2)CCN(C2CCN(c3ccccc3F)CC2)CC1 | ? | 3.6% | -85.1* | 23.1µM* | 9.9% | -20.3%
CC(C)c1ccc(NC(=O)Cn2c(=O)n(CC3CCC(C(=O)NCCc4ccccc4)CC3)c(=O)c3ccccc32)cc1 (stereo not drawn) | 16.4µM* | 5.0% | . | 14.6µM* | 1.5% | 0.7%
CN1C[C@@H]2C[C@H]1CN2c1cc2c(cc1F)c(=O)c(C(=O)O)cn2C1CC1 | 6.68µM* | -4.3% | . | 6.68µM* | . | .
COc1ccc2c(c1)c(C(=O)CNc1nc(C)cs1)c(C)n2C | ? | 10.4% | ? | 20.6µM* | -21.6% | 0.0%

Screening data as filed in PubChem BioAssay.
